# Screening results deposited in PubChem BioAssay by several laboratories.
# Compounds with a hit are over-represented: about 3.2% of the library has one in this group of screens.
# LGR2 inh: Drosophila LGR2 receptor signaling inhibition | inhibition, % at 9.99 µM | HEK293 LGR2, CRE-luciferase, bursicon-stimulated, 4 h | hit rate 0.35% among 380,000;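 active means drop in luminescence signal, shown as inhibition above about 50% in the replicate tests, limit read from the data, passing the limit was not always enough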;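 further: agonist challenge used bursicon conditioned medium at about half maximal strength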
# EWS-Fli block: blocks EWS/Fli oncoprotein-driven transcription; inhibition, % at 12.6 µM; AID 651661; hit rate 0.67% among 350,000; A673 NR0B1-luciferase reporter, viability-normalised;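 active means mean inhibition of at least 50% after viability correction, with every replicate also passing that limit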;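 further: firefly luciferase signal divided by Alamar Blue viability fluorescence both relative to DMSO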
# EBV LMP1 NFkB: inhibitors of Epstein-Barr LMP1-induced NF-kappaB reporter | LMP1-induced NF-kappaB luciferase reporter cells, luminescence | inhibition, % at 12.5 µM | hit rate 0.69% among 350,000; in the data active means inhibition above about 41%;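 further: 0% = neutral control wells and 100% = reference inhibitor control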
# PAX8 inh HTS: lowers PAX8-driven luciferase in RMG-I cells. inhibition, % at 12.6 µM. hit rate 1.2% among 360,000. RMG-I TPO-luciferase reporter, SteadyGlo, 24 h;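 active means mean replicate inhibition at least 60% with every replicate also reaching 60%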;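 further: luciferase light reporting Pax8 driven TPO promoter activity; plate controls were median of neutral control wells for no effect and mitoxantrone controls for full effect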
# TROY NFkB inh: inhibitors of TROY-dependent NF-kB signaling; hit rate 0.98% among 360,000; inhibition, % at 10 µM; AID 1347056; Q293 LMP1-TROYcd NF-kB luciferase reporter, 4 h;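 active means compounds whose plate-normalised and pattern-corrected inhibition of the luciferase reporter signal at the single screening dose is 50% or more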
# TWEAK Fn14 block: inhibitors of TWEAK-Fn14 interaction signaling; TWEAK-stimulated Fn14 reporter cells, luciferase luminescence, 8 h; inhibition, % at 10 µM; hit rate 2% among 360,000; in the data active means inhibition above about 50%
# * hit, by the source's call; . = no result shown.
SMILES,LGR2 inh,EWS-Fli block,EBV LMP1 NFkB,PAX8 inh HTS,TROY NFkB inh,TWEAK Fn14 block
COc1ccc(C[C@H]2CCn3cc(nn3)COC[C@@H](C(C)C)NC2=O)cc1,1.8,-2.9,.,-2.8,.,.
Oc1cccc(-c2nc3ccccc3s2)c1,.,.,-12.8,.,15.8,54.2*
Cc1cc(NN=Cc2ccccn2)nc2ccccc12,-9.3,-4.7,.,41.2,.,.
COc1ccc(N2CCN(C(=O)Oc3ccc([N+](=O)[O-])cc3)CC2)cc1,-0.7,0.0,.,5.4,-3.4,3.6
Cc1ccc(C)c(C(=O)CN2C(=O)c3ccccc3C2=O)c1,7.9,-5.3,-4.6,-6.1,-28.9,-18.5
CC[C@H](C)[C@@H](CN[C@H](C)CNC)NCCC(c1ccccc1)c1ccccc1,6.9,17.2,-53.0,74.6*,-2.7,-18.8
COC(=O)[C@@H]1Cc2c([nH]c3ccccc23)C(C)(C)N1C(=O)CCl,19.1,57.9*,-0.8,112.0*,-2.6,-0.2
Oc1ccccc1Nc1nc(NCc2ccco2)c2ccccc2n1,-19.9,9.8,2.7,-9.6,12.7,13.2
O=C1CN(C(=O)c2ccc(F)c(S(=O)(=O)N3CCOCC3)c2)c2ccccc2N1,-7.2,3.5,46.1*,1.1,13.8,8.8
COc1ccc(C(=O)N/N=C/c2ccc(OC)c(CN3CCN(c4ccc(F)cc4)CC3)c2)cc1,.,-3.4,-2.0,144.0*,17.1,-3.7
CN1CCC(OC(=O)c2cc3cc(Cl)cc(Cl)c3oc2=O)CC1,16.3,16.6,21.8,4.4,6.3,77.3*
C[C@@H]1CN([C@H](C)CO)C(=O)c2cc(NC(=O)CCCCCC(=O)Nc3ccccc3N)ccc2O[C@@H](C)CCCCO[C@H]1CN(C)Cc1ccc(Cl)c(Cl)c1,-8.2,-19.6,.,80.4*,.,.
CCC(=O)N(CC)C[C@H]1[C@H](c2ccccc2)[C@@H](CO)N1C(C)=O,11.4,-1.4,.,4.9,.,.
O=C(NC[C@@H]1CC[C@H]2[C@H](CN2C(=O)CN2CCOCC2)O1)NC1CCCCC1,.,2.7,.,.,.,.
Cc1nc(SCC(=O)N(C)C2(C#N)CCCCC2)c2ccccc2n1,0.1,-8.5,3.5,62.1*,11.0,9.7
Cc1ccc(S(=O)(=O)N[C@H]2CC[C@@H](CCNC(=O)c3ccc4c(c3)OCO4)O[C@H]2CO)cc1,-2.6,-3.6,.,-13.3,.,.
Cc1ccc(C(=O)NCCc2cccs2)cc1,75.4*,63.7*,63.6*,42.8,69.1*,84.9*
CCOC(=O)c1cn[nH]c1NC(=S)Nc1ccc(Cl)cc1,-16.0,-108.6,.,-126.7,61.0*,60.5*
Cc1cc(-c2ccc(C)c(S(=O)(=O)N3CC(=O)Nc4ccccc43)c2)on1,-15.8,-2.6,-4.1,-3.3,-14.5,92.1*
CCCNC(=O)COC(=O)/C=C/c1ccc2c(c1)OCO2,-11.2,2.5,-1.3,69.2*,2.3,-2.3
COc1cccc(C(=O)N2C[C@@H]3[C@H](c4ccccc42)[C@H](CO)N3C(=O)NC(C)C)c1,22.9,3.6,.,9.6,.,.
O=C(O)C1CCCCC1C(=O)Nc1ccc2c(c1)OCCO2 (stereo not drawn),.,.,-2.5,.,68.5*,82.6*
Cc1ccccc1-c1ccc2c(c1)O[C@@H](CN(C)CC1CC1)[C@@H](C)CN([C@@H](C)CO)S2(=O)=O,23.0,9.2,.,.,.,.
CN1CCC(OC(=O)c2ccc(Cl)cc2Cl)CC1,1.8,11.5,-5.8,-4.1,-13.1,-1.0
COc1cccc(-c2ccc3c(c2)O[C@H](CN(C)C(=O)C2CCC2)[C@H](C)CN([C@@H](C)CO)S3(=O)=O)c1,-11.7,14.0,.,.,.,.
SMILES,LGR2 inh,EWS-Fli block,EBV LMP1 NFkB,PAX8 inh HTS,TROY NFkB inh,TWEAK Fn14 block
Cn1c(NCc2ccccc2)nc2c1c(=O)n(Cc1ccc(Br)cc1)c(=O)n2C,.,.,15.3,.,23.8,23.0
Cc1ccc(O)c(C2=Nc3ccccc3N=C(c3ccco3)C2)c1,11.1,.,4.1,.,-14.4,21.9
O=C(C[C@@H]1C[C@@H]2c3cc(NC(=O)c4cccnc4)ccc3O[C@@H]2[C@@H](CO)O1)NCc1ccncc1,-7.7,3.6,.,.,.,.
C[C@H](NC(=O)[C@@H]1[C@@H](CO)[C@@H]2Cn3c(ccc(C4=CCCCC4)c3=O)[C@H]1N2)c1ccccc1,0.8,-2.3,.,-7.6,.,.
CCN(CC(=O)Nc1ccc(NC(C)=O)cc1)C(=O)C1(c2ccc(Cl)cc2)CCC1,8.6,1.2,-1.3,78.5*,-22.9,2.9
CCn1c(CCNC(=O)c2ccc(OC)cc2)nnc1SCc1ccc(Cl)cc1Cl,13.1,.,66.1*,.,62.7*,11.8
CCOc1cc(/C=N/NC(=O)CN2CCOCC2)ccc1OCc1ccccc1,-2.4,.,-1.5,-15.0,2.2,-6.0
CC(C)NC(=O)Nc1cccc2c1O[C@H](CN(C)S(=O)(=O)c1cn(C)cn1)[C@@H](C)CN([C@H](C)CO)C2=O,.,-13.2,.,.,.,.
O=C(C[C@@H]1CC[C@H](NC(=O)Nc2cccc(F)c2)[C@@H](CO)O1)NCC1CCCCC1,5.8,0.4,.,-3.0,.,.
COC(=O)C[C@H]1CC[C@@H]2[C@H](COC[C@H](O)CN2C(=O)Nc2ccccc2OC)O1,-1.6,1.9,.,9.8,.,.
COc1cc2oc(=O)cc(-c3ccc(-c4ccc(CO)cc4)cc3)c2c(OC)c1OC,2.3,-18.2,12.7,-18.5,43.5,65.6*
CCCCCCN1C=CC(=C2C(=O)c3ccccc3C2=O)C=C1,94.5*,79.3*,52.8*,67.1*,81.8*,97.0*
N=c1n(Cc2ccc(Cl)cc2)c2ccccc2n1CC(O)COc1ccccc1 (stereo not drawn),83.3*,-15.2,-51.2,55.7,5.8,4.0
O=C(Nc1ccc(OC(F)F)c(Cl)c1)C(c1ccccc1)c1ccccc1,15.7,4.4,9.0,0.4,56.6*,18.5
C[C@@H]1CCCCO[C@H](CN(C)Cc2ccccc2)[C@@H](C)CN([C@H](C)CO)C(=O)c2cc(NC(=O)CCCCCC(=O)Nc3ccccc3N)ccc2O1,8.3,-20.1,.,14.1,.,.
C/C=C(/C)C(=O)O[C@@H]1c2c(ccc3ccc(=O)oc23)O[C@@H]1C(C)(C)OC(=O)/C(C)=C\C,57.7*,9.1,-5.1,50.6,-4.6,-3.8
COc1cccc(CNc2nc3cc(-c4ccccc4)sc3c(=O)n2C)c1,4.7,-2.5,.,18.9,19.2,30.4
Cc1ccc(NC(=O)Nc2cccc([N+](=O)[O-])c2)cc1F,-14.7,.,10.3,-20.7,44.9,78.5*
COc1ccc2cc3c(N)nn(C(=O)c4ccc(F)cc4)c3nc2c1,10.8,-28.9,37.8,-18.8,38.3,55.4*
C[C@@H]1CCCCO[C@H](CN(C)S(=O)(=O)c2cccs2)[C@H](C)CN([C@H](C)CO)C(=O)c2cc(N(C)C)ccc2O1,10.5,-1.4,.,2.6,.,.
Nc1ccc2cc3[nH]c4cc(N)ccc4c3nc2c1,.,42.1,62.3*,90.3*,-36.9,-31.8
Cc1cc(C(=O)Nc2cccc3c2O[C@@H](CN(C)Cc2ccccc2)[C@@H](C)CN([C@H](C)CO)C3=O)n(C)n1,-11.5,0.7,.,-6.0,.,.
O=C(Nc1ccccn1)c1ccc(-c2ccccc2)cc1,70.3*,72.7*,47.0*,-1.3,54.4*,89.3*
